SMILES strings stand for the structures. The campaign covered roughly 420,000 compounds. About 64,000 (15%) were called active. Roughly 27% stayed inconclusive and do not appear here. A selection follows. A number with no mark means an inactive call. Calls come from the whole dose curve; as a rule, active = well fitted inhibition curve with a large enough effect; inconclusive = small, poorly fitted or top-dose-only effect; inactive = flat fitted curve, though single readings scatter.
% is set by controls: 0 for no effect and ±100 for the full control effect; potency is the fitted concentration of half-maximal effect.

The assay is described as follows: qHTS for Inhibitors of human tyrosyl-DNA phosphodiesterase 1 (TDP1): qHTS in cells in absence of CPT. Note: nearly all actives have a fitted effect of over 55% in size. The note with it: DT40 Tdp1-/- hTDP1 cells, no CPT, ATP luminescence, 48 h; activity change, negative = growth inhibition: at 46.2 µM (top of the series). The gist of the method:
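Chicken DT40 Tdp1-/- cells complemented with human TDP1, screened without camptothecin (DMSO vehicle only), 400 cells/well. Compounds pin-transferred, cells incubated at 37 °C for at least 48 hr. Growth read as ATP-dependent luminescence (CellTiter-Glo, 30 min at RT).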
Take `c1csc(-c2nnc(COc3ccc4c(c3)OCO4)o2)c1`: the “activity change, negative = growth inhibition” value was 0.933%. Turning to `CN(C(=O)c1ccc2c(c1)N(Cc1cccc(Cl)c1)C(=O)c1ccccc1S2=O)C1CCCCC1` (stereo not drawn), the Potency is 23.1 µM (active). Consider `CC1CC(C)(C)n2c(O)c(N=NC(N)=S)c3cccc1c32` (stereo not drawn), for which the “activity change, negative = growth inhibition” value is -23.2%. Same read-out and setting: the result for `COc1ccc(NC(=S)Nc2ccc(S(N)(=O)=O)cc2)c(C)c1` reads -13.9%. With `O=C(COC(=O)c1ccc[nH]c1=O)Nc1ccc2c(c1)OC(F)(F)O2`, the “activity change, negative = growth inhibition” value is 7.51%.

For the compound `CCC(C)(C)NC(=O)CN(C(=O)CCC(=O)Nc1cc(C)ccn1)c1ccc2c(c1)OCCO2`, the “activity change, negative = growth inhibition” value is -8.85%. On to `O=C1C2C3C=CC(C4CC34)C2C(=O)N1/N=C/c1ccc(-c2ccccc2[N+](=O)[O-])o1` (stereo not drawn), for which the Potency was 18.4 µM (active). On the same count and under the same terms, the result for `O=c1cc(CN2CCN(S(=O)(=O)/C=C/c3ccccc3)CC2)c2ccc(O)cc2o1` reads 20.6 µM (active).

For the compound `O=C(Nc1ccc2c(c1)OCCO2)c1ccoc1`, the “activity change, negative = growth inhibition” value is -33.9%.

Turning to `CCOC(=O)c1cc(-c2sc(NC(=O)c3ccccc3)nc2C)n(CCO)n1`, the Potency is 6.51 µM (active). On the same count and under the same terms, the result for `CC(C)C[C@H]1CN([C@@H](CC(C)C)CN2CCC[C@@H]2CN2C(=O)C(=O)NC[C@@H]2Cc2ccccc2)C(=O)C(=O)N1CCc1ccccc1` reads 16.4 µM (active). Take `CCN(CC)CCCNC(=S)N(CCO)Cc1cc2cc3c(cc2[nH]c1=O)OCO3`: the “activity change, negative = growth inhibition” value was -11.1%.

As for `CN(C)c1nc(N)nc(Cn2nnc(-c3ccc(C(F)(F)F)cc3)n2)n1`, the “activity change, negative = growth inhibition” value is -22.4%. As to `O=C(c1ccc2c(c1)N(Cc1ccc(F)cc1)C(=O)CS2)N1CCOCC1`, the “activity change, negative = growth inhibition” value was 1.02%. As to `COc1ccc(C2CC(=O)c3c(O)cc(OC4OC(COC5OC(C)C(O)C(O)C5O)C(O)C(O)C4O)cc3O2)cc1O` (stereo not drawn), the “activity change, negative = growth inhibition” value was 0.352%.

In the case of `COc1ccccc1CCNC(=O)c1cccn1-c1nnc(N2CCCCC2)s1`, the Potency is 1.64 µM (active). Consider `COc1ccc(-c2nc3sc(CCNS(=O)(=O)c4ccc(F)c(C)c4)c(C)n3n2)cc1`, for which the Potency is 20.6 µM (active). For `CCOC(=O)c1c(NC(=O)c2ccc(S(=O)(=O)N3CCCC(C)C3)cc2)sc2c1CCN(C(C)C)C2` (stereo not drawn), the Potency was 10.3 µM (active). For `O=C(CC(NCCN1CCOCC1)C(=O)O)Nc1cccc(Cl)c1` (stereo not drawn), the “activity change, negative = growth inhibition” value was 0.483%. Still for that read-out and setting: the result for `O=C(NCc1ccccc1)c1ccc(CNc2c(N3CCCC3)c(=O)c2=O)cc1` reads 6.59%. Still for that read-out and setting: the result for `Cc1ccc(/C=C/C(=O)OCC(=O)NCc2ccc(Cl)cc2)o1` reads 8.3%; that for `CC(=O)Nc1ccc(/C=N/NC(=O)c2cccs2)cc1`, 0.163%; that for `CN1C(=O)/C(=C/C=C2\SCCN2C)OC1=S`, -19.2%. On the same count and under the same terms, the result for `CN(C)S(=O)(=O)c1ccc(N2CCCC2)c(C(=O)Nc2cccc(F)c2)c1` reads -22.9%. Take `CCCOC(=O)c1[nH]c2c(c1C)C(=O)CC(c1cc(OC)c(OC)c(OC)c1)C2` (stereo not drawn): the Potency was 4.61 µM (active). Consider `O=C(CSc1nnc(CNC(=O)c2ccc(F)cc2)o1)Nc1ccc2c(c1)OCO2`, for which the “activity change, negative = growth inhibition” value was -1.83%.

Consider `Nc1ccc2nn(-c3ccc(Cl)cc3)nc2c1`, for which the Potency was 9.2 µM (active). With `COc1cccc(CNC(=O)CCC2CCCN(C(=O)c3cc(C)[nH]n3)C2)c1` (stereo not drawn), the “activity change, negative = growth inhibition” value is -16.4%. On the same count and under the same terms, the result for `O=C(CCc1nc(CN2CCN(S(=O)(=O)c3ccc(F)cc3)CC2)no1)N1CCCCC1` reads -13.9%.

In the case of `CCCn1nc(C(=O)NNC(=O)CSCC(=O)Nc2cc(C)on2)c2ccccc2c1=O`, the “activity change, negative = growth inhibition” value is -4.94%.

As for `NC1=NOC(=O)C1C1CCCCC1` (stereo not drawn), the Potency is 18.4 µM (active). For the compound `CCC1C(C#N)=C(SC)NC2=C1C(=O)CC(C)(C)C2` (stereo not drawn), the Potency entry was “inactive”. For the compound `Cc1ccn(C(CC(=O)c2ccc(Br)cc2)C(=O)O)n1` (stereo not drawn), the “activity change, negative = growth inhibition” value was -3.5%. Same read-out and setting: the result for `CC1CCc2c(sc3nc4n(c(=O)c23)CCS4)C1` (stereo not drawn) reads -22.7%. On the same count and under the same terms, the result for `COc1ccc(C(CNC(=O)CSc2ccccc2)N2CCOCC2)cc1` (stereo not drawn) reads -26.7%; that for `Cc1ccc(NC(=O)CSc2nc(CSc3ccc(C)cc3)cc(=O)[nH]2)cc1`, -1.55%. Regarding `CCC(C)NC(=O)CN(C1CCCCC1)S(C)(=O)=O` (stereo not drawn), the “activity change, negative = growth inhibition” value was -11.3%. As to `CCCCCNC(=O)C1C(=O)Nc2ccccc2C(=O)N1C(C)(C)C` (stereo not drawn), the “activity change, negative = growth inhibition” value is -8.99%. `CCOC(=O)C1CCN(C(=O)C2(NC(=O)Nc3cccc(F)c3)CCCCC2)CC1`: the “activity change, negative = growth inhibition” value was -24.2%. Still for that read-out and setting: the result for `CCCCn1c(N)c(N(CCC(C)C)C(=O)COC(=O)c2ccc(CC)cc2)c(=O)[nH]c1=O` reads 6.86%; that for `COc1ccccc1OCCC(=O)OCC(=O)NCc1ccccc1`, -7.82%; that for `COc1ccccc1N1CCC(N2CCN(CC(C)(C)C)C(CCO)C2)CC1` (stereo not drawn), -21.9%. Still for that read-out and setting: the result for `O=S(=O)(NCCc1ccccn1)c1cc(Cl)cc(Cl)c1O` reads 12.2%.

For `O=C(Nc1ccc(OC(F)(F)F)cc1)c1cc2c(=O)n3ccccc3nc2s1`, the “activity change, negative = growth inhibition” value is -10.7%. For `Cc1ccc(C2NC(=S)NC3=C2N2CCC3CC2)cc1` (stereo not drawn), the “activity change, negative = growth inhibition” value is 2.29%. On to `CCOc1cc(NC(=O)CCl)c(OCC)cc1NC(C)=O`, for which the Potency was 16.4 µM (active). Take `CC(C)c1cc(C(=O)N(C)C2CCCN(Cc3ccccc3F)C2)n(C)n1` (stereo not drawn): the Potency is 25.9 µM (active). Take `O=C(Nn1cnc2ccccc2c1=O)c1ccccc1`: the “activity change, negative = growth inhibition” value was 0.973%. On to `COc1ccc(CN2C(=O)CN=C2Nc2ccc(C)cc2C)cc1`, for which the “activity change, negative = growth inhibition” value is 5.62%. Still for that read-out and setting: the result for `COc1cccc(CNS(=O)(=O)c2csc(C(N)=O)c2)c1` reads 1.51%. `COc1cc(NS(=O)(=O)c2ccccc2)ccc1-n1nc(C)cc1C`: the “activity change, negative = growth inhibition” value was -20%. On the same count and under the same terms, the result for `CCc1ccc(S(=O)(=O)Nc2ccc(C)c(NS(C)(=O)=O)c2)cc1` reads -1.78%; that for `O=C(C(=O)N1CCOc2ccc(CN3CCN(Cc4ccccn4)CC3)cc2C1)c1ccccc1`, -22.4%. Regarding `CC(=O)N(CN1C(=O)C2CC=CCC2C1=O)c1cccc(Cl)c1` (stereo not drawn), the “activity change, negative = growth inhibition” value is -26.5%. Still for that read-out and setting: the result for `O=C(NC1CCCCC1)C1CCC(CNS(=O)(=O)c2ccccc2)CC1` (stereo not drawn) reads 1.01%; that for `Cc1cccc(NC(=O)CN2C(=O)c3ccccc3C2=O)c1C`, 1.62%; that for `CCN1CCN(CC(=O)c2cc(OC)c(OC)c(OC)c2)CC1`, -11.6%. Same read-out and setting: the result for `Cc1ccc2c(c1)nnc1nnc(SCC(=O)O)n12` reads -18%; that for `COc1ccc(CCNS(=O)(=O)c2cccc3cccnc23)cc1OC`, 5.97%; that for `O=C(CSCc1ccccc1)N1CCc2ccccc21`, -12.2%. `O=C(NCc1ccccc1)c1onc(CSc2ccncc2)c1C(=O)NCc1ccccc1`: the “activity change, negative = growth inhibition” value was -12.6%. With `CCOC(=O)C(NC(C)=O)C(=O)Nc1ccc(OC)cc1` (stereo not drawn), the “activity change, negative = growth inhibition” value was -3.87%. `C#CCN1C(=O)C(O)(CC(=O)c2cc(OC)ccc2OC)c2ccccc21` (stereo not drawn): the Potency was 16.4 µM (active).

As for `O=C(CSc1ccc(-c2ccco2)nn1)NCc1ccc2c(c1)OCO2`, the “activity change, negative = growth inhibition” value was -1.47%.

Take `COc1ccc(CN2CCN(Cc3cn(C)nc3-c3ccccc3)CC2CCO)c(C)c1C` (stereo not drawn): the Potency was 18.4 µM (active). In the case of `O=c1oc2ccccc2c(CNc2ccccc2)c1[N+](=O)[O-]`, the “activity change, negative = growth inhibition” value is 4.23%.

In the case of `OC(c1cc(Cl)cc(Cl)c1)c1ncc(-c2ccccc2C(F)(F)F)[nH]1` (stereo not drawn), the “activity change, negative = growth inhibition” value was -29.3%. Still for that read-out and setting: the result for `C[C@H](CO)N1C[C@H](C)[C@H](CN(C)CC2CC2)Oc2ccc(NC(=O)CCN3CCOCC3)cc2C1=O` reads -4.56%.

Source of the values: PubChem BioAssay AID686978 (National Center for Advancing Translational Sciences (NCATS), 2013).
